DT40 TDP1 no CPT = qHTS for Inhibitors of human tyrosyl-DNA phosphodiesterase 1 (TDP1): qHTS in cells in absence of CPT; actives 15% (n = 420,000); Potency, µM (highest dose often 46.2 µM), for inactives: at the top dose activity change, negative = growth inhibition, most hits filed as inhibitors; DT40 Tdp1-/- hTDP1 cells, no CPT, ATP luminescence, 48 h; note: potency is the fitted concentration of half-maximal effect; % is set by controls: 0 for no effect and ±100 for the full control effect; nearly all actives have a fitted effect of over 55% in size
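Chicken DT40 Tdp1-/- cells complemented with human TDP1, screened without camptothecin (DMSO vehicle only), 400 cells/well. Compounds pin-transferred, cells incubated at 37 °C for at least 48 hr. Growth read as ATP-dependent luminescence (CellTiter-Glo, 30 min at RT).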
HepG2 tox = qHTS for Inhibitors of TGF-b: Cytotox Counterscreen | Potency, µM (highest dose often 46.1 µM), inactives show top-dose activity change, negative = cytotoxicity, hits mostly cytotoxic | HepG2 CAGA-GFP viability, ATP luminescence, 18 h | actives 0.76% (n = 410,000) | AID 588856, 2011; note: potency is the fitted concentration of half-maximal effect
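CellTiter-Glo luminescence gave cytotoxicity after 18 hours at 37 degrees C. The cells were HepG2 CAGA-GFP in 1% FBS DMEM, stimulated with 500 pg/mL TGF-beta after compound addition. %Activity was normalised to no-cell wells (complete cell-killing) and DMSO (no toxicity), and curves were fitted and classified.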
TGFb SMAD3 inh = qHTS for Inhibitors of TGF-b; actives 1.2% (n = 410,000); AID 588855, 2011; HepG2 CAGA-GFP TGF-b/SMAD3 reporter, GFP fluorescence, 18 h; TGF-beta stimulated, 500 pg/mL final; Potency, µM (titrated, usually from 46.1 µM), inactives show at the top dose activity, negative = inhibition, actives largely listed as inhibitors; note: potency is the fitted concentration of half-maximal effect; % is set by controls: 0 for no effect and ±100 for the full control effect; nearly all actives have a fitted effect of over 65% in size
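Inhibition was scored as loss of TGF-beta-induced (500 pg/mL final, 18 hours, 37 degrees C) GFP in HEPG2 cells carrying a CAGA-GFP reporter, in DMEM with 1% FBS. Well GFP was summed per cell; Activity was normalised to unstimulated and stimulated DMSO wells, then concentration-response fitting.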
TDP1 block = qHTS Assay for Inhibitors of Tyrosyl-DNA Phosphodiesterase (TDP1). Potency, µM (highest dose often 130 µM), inactives show top-dose activity change, negative = inhibition, usual class: inhibitors. actives 0.28% (n = 350,000). recombinant TDP1, AlphaScreen DNA substrate cleavage. AID 485290, 2010; note: potency is the fitted concentration of half-maximal effect; % is set by controls: 0 for no effect and ±100 for the full control effect; nearly all actives have a fitted effect of over 40% in size
Target sequence (Q9NUW8 whole entry, looked up): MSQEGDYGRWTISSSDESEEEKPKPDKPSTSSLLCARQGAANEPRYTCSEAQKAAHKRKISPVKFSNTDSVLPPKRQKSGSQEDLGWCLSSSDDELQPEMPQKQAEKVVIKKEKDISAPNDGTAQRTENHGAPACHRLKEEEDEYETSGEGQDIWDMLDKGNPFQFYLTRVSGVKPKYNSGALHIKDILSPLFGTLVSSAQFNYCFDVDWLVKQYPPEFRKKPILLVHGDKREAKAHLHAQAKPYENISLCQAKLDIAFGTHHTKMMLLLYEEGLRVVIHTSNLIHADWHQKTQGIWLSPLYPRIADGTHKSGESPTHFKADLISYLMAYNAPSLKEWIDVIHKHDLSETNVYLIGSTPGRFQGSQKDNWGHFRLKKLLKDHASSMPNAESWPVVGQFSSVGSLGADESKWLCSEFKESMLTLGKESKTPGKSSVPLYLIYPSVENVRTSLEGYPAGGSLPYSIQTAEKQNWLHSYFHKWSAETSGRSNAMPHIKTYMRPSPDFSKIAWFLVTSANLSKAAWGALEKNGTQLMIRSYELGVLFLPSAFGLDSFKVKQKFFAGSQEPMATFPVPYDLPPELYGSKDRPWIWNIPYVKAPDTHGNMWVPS
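Recombinant human Tdp1 (E. coli-expressed, 1 nM final) preincubated with compounds 15 min at room temperature, then 5'-biotin/3'-phosphotyrosine-FITC DNA substrate (15 nM final) added for 5 min. AlphaScreen beads (10 ug/ml final) added 10 min; cleavage lowers signal.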
DT40 TDP1 CPT = qHTS for Inhibitors of human tyrosyl-DNA phosphodiesterase 1 (TDP1): qHTS in cells in presence of CPT. actives 12% (n = 420,000). AID 686979, 2013. Potency, µM (doses to about 46.2 µM), inactives show at the highest dose activity change, negative = growth inhibition, usual class: inhibitors. chicken DT40 Tdp1-/-;hTDP1 cells + 20 nM CPT, ATP luminescence, 48 h; note: potency is the fitted concentration of half-maximal effect; % is set by controls: 0 for no effect and ±100 for the full control effect; nearly all actives have a fitted effect of over 55% in size
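Chicken DT40 Tdp1-/- cells complemented with human TDP1, 400 cells/well, exposed to compounds plus 20 nM camptothecin for at least 48 h at 37 C; viability read as ATP content by CellTiter-Glo luminescence.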
IL1B secr inh = qHTS for Inhibitors of Inflammasome Signaling: IL-1-beta AlphaLISA Primary Screen; THP-1 LPS/ATP IL-1B secretion, AlphaLISA, 16 h; stronger effect = lower value; activity change, % at 57.5 µM; actives 4.7% (n = 360,000); AID 743279, 2014; in the data active = activity change below about -50%; inconclusive = mostly about -30% to -49%; note: % is set by controls: 0 for no effect and ±100 for the full control effect
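THP-1 cells pretreated 1 hr with compounds (up to 57.5 uM final), then stimulated with LPS (250 ng/mL final) plus ATP (1.25 mM final); secreted IL-1B measured by AlphaLISA after 16 hr, decreased signal indicating inhibition.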
The depositor's hits bear a star; ? = inconclusive; · = no result given; [ ] = dose if it differs, or a comment. An excerpt weighted towards active compounds, which were near 18% of everything screened. Unless noted, calls come from the whole dose curve; as a rule, active = well fitted curve in the direction sought with a large enough effect; inconclusive = small, poorly fitted or top-dose-only effect, or another doubt; inactive = no such curve, though single readings can be large; an effect the other way counts as inactive or inconclusive.

SMILES | DT40 TDP1 no CPT | HepG2 tox | TGFb SMAD3 inh | TDP1 block | DT40 TDP1 CPT | IL1B secr inh
COc1ccc2oc(C(=O)OCC(=O)N(C)C3CCS(=O)(=O)C3)c(C)c2c1 (configuration not stated) | -8% | -5% | ? | -3% | -10% | -8
CSc1ccc(Cl)c(C(=O)Nc2ccc(N3CCOCC3)cc2)c1 | -18% | -3% | 2% | 3% | -28% | -8
CCCC(=O)NC(=S)Nc1ccc(S(=O)(=O)Nc2ccc(OCC)cc2)cc1 | ? | -36% | 0% | 0% | 12µM* | 8
Cc1ccc(-c2[nH]ncc2CNC(C)c2ccccc2)cc1 (configuration not stated) | ? | -53% | 5% | 5% | ? | ·
COc1ccc(C2Nc3cccc(O)c3C(=O)N2Cc2ccccc2)cc1COc1ccc(NC(C)=O)cc1 (configuration not stated) | · | -19% | -5% | · | · | ·
N=c1n(CC(=O)c2ccc(Br)s2)c2ccccc2n1Cc1ccccc1 | 4.6µM* | -122% | ? | -5% | 5.2µM* | -104*
Cc1cc(-c2ccccc2)nc(Oc2ccc(C(C)(C)C)cc2)c1S(C)(=O)=O | 21µM* | -3% | -20% | 2% | ? | -16
CCOC(=O)Cc1csc(SCC(=O)Nc2cccc(C#N)c2)n1 | -28% | -2% | 1% | -2% | -7% | 21
COCCn1c(COc2ccc(C)cc2)nc2ccccc21 | ? | -18% | ? | 2% | ? | ?
COc1ccc(NC(=O)COc2ccccc2)cc1NC(=O)c1ccco1 | ? | 13% | ? | · | ? | -11
CNC(=S)N/N=C/c1c2ccccc2c(Cl)c2ccccc12 | 5.8µM* | 3% | 10% | 11% | 5.8µM* | 12
CCOC(=O)C(Oc1ccc2c(-c3ccccc3)cc(=O)oc2c1C)c1ccccc1 (configuration not stated) | ? | 3% | 0% | -3% | ? | 2
COCCn1c(C)cc(C(=O)COC(=O)c2ccc3ncsc3c2)c1C | 15µM* | -55% | -3% | 3% | 13µM* | -12
COc1ccccc1CN(Cc1cc2cc(C)cc(C)c2[nH]c1=O)Cc1nnnn1CC1CCCO1 (configuration not stated) | 23µM* | 10% | -5% | 3% | ? | 0
O=C(CSc1nnc2n(C3CCCC3)c(=O)c3ccccc3n12)N1CCCCCC1 | 23µM* | -32% | ? | 5% | 21µM* | -10
O=C(/C(=C/c1cccnc1)n1ccnc1)c1ccc(Cl)cc1Cl | 15µM* | -53% | 4% | 10% | 16µM* | ?
Cn1c(=O)c2c(-c3ccccc3)n(C3CCCCC3)cc2n(C)c1=O | 9.2µM* | -9% | -1% | 3% | 18µM* | -13
COc1ccc(-c2nc3sc(CCNC(=O)Cc4ccccc4)c(C)n3n2)cc1 | 21µM* | -27% | -31% | -5% | 15µM* | ·
CN(C)Cc1c(C(=O)N/N=C/c2ccccc2OCc2c(F)cccc2Cl)nnn1-c1nonc1N | 5.2µM* | -11% | ? | 14% | 4.1µM* | 41
COc1ccc(Cl)cc1NC(=S)NCCO | -11% | 2% | -1% | -4% | 32% | -2
CCCCOC(=O)c1ccc(NC(=O)c2ccc3c(c2)CCN3S(C)(=O)=O)cc1 | ? | 3% | 35% | 2% | -25% | ·
Cc1ccc(/C=C/c2ccc(=O)n(Cc3ccc(F)cc3)n2)cc1 | ? | -17% | ? | -8% | ? | 0

Screens (PubChem)
